Whole data set: some 33,000 sequences, median “E-score (-0.5 to 0.5)” near -0.021, cut for the highest 2% near 0.32. The list comes from a sample in which the highest values are over-represented; it also holds similar and randomly drawn sequences.
Target: T1, Zap1 (UniProt P47043)
T1 sequence: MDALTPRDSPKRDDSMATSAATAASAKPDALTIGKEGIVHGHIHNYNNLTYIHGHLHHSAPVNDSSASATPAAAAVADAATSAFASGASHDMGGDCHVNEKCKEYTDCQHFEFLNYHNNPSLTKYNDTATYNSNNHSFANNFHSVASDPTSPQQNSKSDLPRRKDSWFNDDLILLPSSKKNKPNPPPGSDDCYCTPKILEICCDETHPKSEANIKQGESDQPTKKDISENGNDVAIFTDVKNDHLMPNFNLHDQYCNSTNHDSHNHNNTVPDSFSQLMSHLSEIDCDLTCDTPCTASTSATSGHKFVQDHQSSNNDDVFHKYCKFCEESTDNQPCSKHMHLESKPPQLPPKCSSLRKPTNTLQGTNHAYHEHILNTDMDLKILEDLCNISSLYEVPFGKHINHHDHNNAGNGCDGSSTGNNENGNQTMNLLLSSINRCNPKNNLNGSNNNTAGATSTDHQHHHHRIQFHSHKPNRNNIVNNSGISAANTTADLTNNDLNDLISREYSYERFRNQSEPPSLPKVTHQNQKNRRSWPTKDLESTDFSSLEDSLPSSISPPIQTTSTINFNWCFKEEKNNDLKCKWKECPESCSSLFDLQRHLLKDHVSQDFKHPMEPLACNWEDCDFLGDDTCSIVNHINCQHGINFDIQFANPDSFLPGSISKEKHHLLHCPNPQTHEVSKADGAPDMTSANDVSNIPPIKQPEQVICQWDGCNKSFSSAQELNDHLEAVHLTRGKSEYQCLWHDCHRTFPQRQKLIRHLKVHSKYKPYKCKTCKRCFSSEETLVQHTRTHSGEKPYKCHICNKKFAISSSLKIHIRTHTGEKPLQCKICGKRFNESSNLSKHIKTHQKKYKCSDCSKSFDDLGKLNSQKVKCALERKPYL
Assay: PBM E-score (8-mer binding enrichment) (E-score (-0.5 to 0.5)); higher = stronger / more preferred TF binding
Conditions: protein concentration: 200 nM; construct: GST-full length
Summary of the method: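 Masliner-normalised scans of fluorescent anti-GST signal were the basis for scoring. That signal came from GST-tagged yeast transcription factors applied at about 100-200 nM to double-stranded universal all-10-mer Agilent arrays on fresh or once-stripped slides. Each ungapped eight-base word, pooled with its reverse complement, received an E-score from the Universal PBM Analysis Suite.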

In order of rising “PBM E-score” value:
1. CCCCCTAC  -0.32
2. ATCTGTCC  -0.318
3. GAGAGAGC  -0.261
4. AGAAGTCT  -0.257
5. CAGTAGGA  -0.247
6. AAGAGCAG  -0.247
7. CACGGCTG  -0.212
8. CGTCTAGC  -0.21
9. CAGCTGTA  -0.203
10. CGTGAGGA  -0.201
11. ATCTAGGC  -0.197
12. CGGCTGAC  -0.193
13. AAGCCTGC  -0.182
14. ACTGCTTC  -0.175
15. GAGCGTGC  -0.173
16. TGCCCTAA  -0.171
17. CGGACTTC  -0.17
18. GCTCGAGC  -0.169
19. CACTCTGG  -0.151
20. AACTTGAG  -0.143
21. ATTGACTG  -0.136
22. AAATGGAG  -0.132
23. CTCAGCAG  -0.129
24. AAGCCTGT  -0.128
25. AGAGCGAA  -0.124
26. AGCCCTAC  -0.12
27. CAGGCGAC  -0.117
28. GAAAGCGC  -0.115
29. CGCCACTA  -0.111
30. CGTTAGAG  -0.109
31. CATCCAGC  -0.108
32. TCAGCGAA  -0.107
33. GGCGACAC  -0.0969
34. GATAGAGC  -0.0954
35. CTCGCTTA  -0.0929
36. AATCCAAC  -0.0925
37. AGATAGGG  -0.0822
38. AACAGGGC  -0.0745
39. TGTGAGAA  -0.0687
40. CATATGGA  -0.057
41. ATGCAGTG  -0.0561
42. CATTCTAG  -0.0521
43. AGCCTGAG  -0.0458
44. GAGGGCAA  -0.0412
45. ACCAGGGG  -0.0398
46. GCCCGCGC  -0.0387
47. CCAATGCA  -0.0366
48. CGTCACGA  -0.0348
49. CGTCACAA  -0.0229
50. ACTCATGA  -0.0211
51. CAACTGGC  -0.0185
52. CGGTTGCA  -0.0132
53. TGACACCA  -0.0107
54. AATAGGGA  -0.0102
55. ATGGTAGA  -0.00844
56. CAGCATGG  -0.00544
57. CAAATTCC  -0.00509
58. CGCCCTAG  -0.00248
59. ACCAGGGA  -0.00163
60. ATAAAGAT  0.00332
61. CGTCGCGA  0.00596
62. CTACCTGA  0.00976
63. AACACCTA  0.0163
64. GAGACCTC  0.0168
65. CTTCAGTA  0.0193
66. AGTCACGA  0.0207
67. CCACCTGA  0.0282
68. CCCTACAC  0.0286
69. AGATATCT  0.0317
70. GCCTTGAA  0.0337
71. CTGTACTA  0.0369
72. CTCACGAG  0.0376
73. ACGGTCAG  0.0381
74. AACAGGGA  0.044
75. AATAGGGG  0.0477
76. AAACCTAG  0.051
77. GGATAGAA  0.0515
78. AAGTTGCG  0.0515
79. AAACCTGT  0.0581
80. CCGTTTGC  0.0589
81. AGAAACCG  0.0611
82. AGATACCG  0.0651
83. ATGGTGCA  0.0684
84. CAGGTCAG  0.0791
85. ATCCCTAG  0.0856
86. CTTAGGGC  0.0876
87. AGGTTGCC  0.088
88. TGTCACAA  0.0989
89. CCCTTGAA  0.102
90. ACCTTGGC  0.106
91. GCACCTTA  0.112
92. AAGTTGTA  0.112
93. AGTCGCGA  0.113
94. GGTTTGTA  0.119
95. CCTTTCTA  0.121
96. AGAGACCA  0.121
97. AAGGTCCT  0.123
98. AAATACCT  0.128
99. ACCTGAAT  0.136
100. AGATACCA  0.137
101. AAGGTCTG  0.15
102. GAGACCAC  0.15
103. AAGGTCCC  0.152
104. CGGTTGTA  0.153
105. TGATTGAA  0.154
106. TCCTTGAA  0.158
107. TATTAGAA  0.159
108. GGGTTGGA  0.16
109. AAGGTCTC  0.162
110. AAACCTAT  0.164
111. GGATACCA  0.17
112. AAGGTCGA  0.176
113. ACGGTCAA  0.177
114. ACCTACAA  0.178
115. ATACCTTA  0.184
116. ACCTAAGG  0.185
117. CCCTTGAC  0.193
118. AAGGTCGC  0.193
119. AAACCTAC  0.194
120. ACCTTGGA  0.195
121. CAGGTCAC  0.195
122. GAGGTCAA  0.21
123. CAACTAAC  0.21
124. CAATACCC  0.214
125. GCTTGACC  0.214
126. ACCTTGCT  0.218
127. ATCTAACC  0.226
128. AGGTTGGG  0.232
129. CACCCTCG  0.234
130. AGGTTGTC  0.242
131. ACCTTGAC  0.266
132. AACCCTCT  0.27
133. CGATACCC  0.275
134. AAGGTCAA  0.279
135. ACCTTGCG  0.284
136. AACCACTC  0.289
137. AGGTTGCA  0.299
138. GACCCTAC  0.311
139. AAGGTCAG  0.32
140. GGTCGCGA  0.32
141. AGATACCC  0.325
142. ACCTTGAT  0.325
143. ACCTTGGG  0.327
144. CTACCTTA  0.327
145. AAATACCC  0.328
146. CACCCTAC  0.328
147. CCCTTGAG  0.33
148. CCCTACAA  0.33
149. AGGTTGCG  0.333
150. AAGGTCGT  0.334
151. ACCTTGAA  0.337
152. AGGTTGTA  0.338
153. CCACCTTA  0.342
154. AACAGGGT  0.348
155. AGGTTGTG  0.349
156. GGGTTGTA  0.35
157. GGGTTGCA  0.352
158. CACCCTAG  0.353
159. ACCTTGAG  0.354
160. AACCCTAC  0.357
161. ACCAGGGT  0.358
162. ACGGTCAT  0.359
163. AATAGGGT  0.374
164. GGTCACGA  0.391
165. GAGGTCAC  0.392
166. GGATACCC  0.393
167. GGTCACAA  0.393
168. AACCCTAG  0.408
169. AAGGTCAC  0.417
170. AACCCTGT  0.419
171. AACCCTAT  0.441
172. AAGGTCAT  0.444
